# Among all 190,000 compounds or so, about 810 (0.43%) were called active. The entries come from a sample that favours actives as a whole. A number with no mark means an inactive call. Cut-off read from the data, not from the text of the source: active = inhibition above about 50%; inactive = the rest.
# Biological target: Mannose-6-phosphate isomerase (Homo sapiens) (UniProt P34949)
# Assay: inhibitors of human PMI, primary screen, biochemical, fluorescence intensity, coupled assay (AID 1209);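 note: plate controls were DMSO vehicle for no effect and wells lacking substrate for full effect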
# Conditions: purified PMI enzyme, at 20 µM, hits give high values
# Mannose-6-phosphate isomerase (Homo sapiens), sequence (P34949 whole entry, looked up): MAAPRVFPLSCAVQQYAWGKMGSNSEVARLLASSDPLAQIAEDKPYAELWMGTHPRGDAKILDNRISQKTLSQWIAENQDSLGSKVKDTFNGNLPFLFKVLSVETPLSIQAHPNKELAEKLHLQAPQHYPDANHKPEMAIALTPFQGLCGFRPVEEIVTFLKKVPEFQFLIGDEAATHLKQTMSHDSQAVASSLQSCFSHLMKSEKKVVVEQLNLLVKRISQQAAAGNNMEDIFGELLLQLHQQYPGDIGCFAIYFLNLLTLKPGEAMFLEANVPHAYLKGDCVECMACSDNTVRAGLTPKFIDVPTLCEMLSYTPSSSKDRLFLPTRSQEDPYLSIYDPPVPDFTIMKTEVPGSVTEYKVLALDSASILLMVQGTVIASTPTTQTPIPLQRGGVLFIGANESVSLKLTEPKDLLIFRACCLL
row,Compound,inhibition
1,Cc1ccc(C(=O)Nc2ccc(SC(F)F)cc2)s1,-11.4%
2,CC(=O)c1cccc(NC(=O)NNC(=O)CCC(=O)Nc2ccc(C)c(C)c2)c1,-12%
3,Oc1ccc(-c2csc(Nc3ncccn3)n2)cc1O,58% (active)
4,O=C(N/N=C/c1ccc(-c2ccccc2[N+](=O)[O-])o1)c1cncc(Br)c1,33.3%
5,NC(=O)c1sc2nc3c(cc2c1N)CCC3,-8%
6,Oc1c(/C=N/Nc2cccc3cccnc23)ccc2ccccc12,-30.2%
7,CSc1ccccc1NC(=O)CN(C)Cc1ccc(Br)cc1,16%
8,CCC[n+]1c(C)sc2c3c(ccc21)CCCC3,22.9%
9,N#CC(C(=O)NC1CCCCC1)c1nc2ccccc2nc1N1CCN(c2ccc(F)cc2)CC1 (configuration not stated),7.4%
10,CC1(C)C2CCC1(CS(=O)(=O)N1CCOCC1)C(=O)C2 (configuration not stated),7.9%
11,Cc1cc(/C=C(\C#N)C(N)=O)c(C)n1-c1ccc(N2CCOCC2)c([N+](=O)[O-])c1,3.6%
12,COc1ccc(F)cc1C(=O)C1CCCN(Cc2ccc(Oc3ncccn3)cc2)C1 (configuration not stated),-3.3%
13,CCOC(=O)c1c(-c2cccs2)csc1N,51% (active)
14,COC(=O)c1ccc(Sc2ccc(C)cc2)c(N)c1,55% (active)
15,Cc1ccc(N2CCN(CC(=O)Nc3c(C(=O)C4CC4)oc4ccccc34)CC2)cc1,-11.1%
16,CN(/N=C/c1ccc(Br)o1)C1=NS(=O)(=O)c2ccccc21,-7.5%
17,COC(=O)Cc1c(C)nc2nc(-c3ccco3)[nH]n2c1=O,-34.2%
18,Cc1cc(C(=O)NNC(=S)Nc2ccccc2C)cs1,70.7% (active)
19,O=C(Nc1ccc(S(=O)(=O)Nc2ncccn2)cc1)c1ccccc1NS(=O)(=O)c1ccc(F)cc1,2.8%
20,Cc1cc2cc(CN(CC3CCCO3)C(=S)NCc3ccco3)c(=O)[nH]c2cc1C (configuration not stated),9%
21,CCOC(=O)c1cc(CC)sc1/N=C/c1c(O)ccc2ccccc12,37.2%
22,Cc1ccc(NC(=S)Nc2cccc3cnccc23)c(C)c1,37.8%
23,CCNc1nc(N2CCOCC2)nc(N(c2ccccc2)c2ccccc2)n1,13%
24,CCOCCCNC(=O)c1ccc(N2CCOCC2)c(NS(=O)(=O)c2ccc(OC)cc2)c1,-1.6%
25,O=C(CCCN1C(=O)/C(=C/c2ccccc2)SC1=S)Nc1ccc(O)cc1,73% (active)
26,COc1ccc(NC(=O)Nc2ccc3nccnc3c2)cc1,-6.9%

row,Compound,inhibition
1,NC(=O)CNc1n[nH]c(=S)[nH]c1=O,-27.7%
2,O=C(Nc1ccc(N=Nc2ccccc2)cc1)c1cccc(Cl)c1,7.7%
3,COCC(=O)N(C)c1nnc(-c2cnccn2)s1,-3.9%
4,Cc1ccc(S(=O)(=O)N2CCCCC2)cc1NC(=O)Nc1ccc(Cl)cc1Cl,13.8%
5,Cc1ccccc1C(=O)c1c[nH]c(C(=O)N2CCN(c3ccccc3F)CC2)c1,7.5%
6,CC(C)c1ccc(S(=O)(=O)/N=C2/C=CC(=O)c3ccccc32)cc1,34.5%
7,COc1ccccc1NC(=O)c1ccc(NC(=O)COC(=O)C2CCCCC2)cc1,10.6%
8,CCOC(=O)CC1C(=O)NCCN1C(=O)c1cccc(C(F)(F)F)c1 (configuration not stated),-0.3%
9,CN=c1scc(-c2ccco2)n1/N=C/c1ccc(O)c(O)c1,53% (active)
10,Cn1c(=O)n(C)c2cc([N+](=O)[O-])c(N3CCN(S(C)(=O)=O)CC3)cc21,-6.6%
11,CCN(CC)S(=O)(=O)c1ccc(NC(=O)C2CCCN(C(=O)c3ccc(Cl)cc3)C2)cc1 (configuration not stated),14.2%
12,CCC(=O)Nc1ccc2ccccc2c1,12%
13,CCN1CCc2c(C#N)c(NCc3ccccc3)nc(NCCO)c2C1,52.6% (active)
14,Cc1c(C(=O)N/N=C/c2ccccc2)[nH]c2ccc(Cl)cc12,2.8%
15,Cc1ccc(C2=NC(=O)/C(=C/c3cc(O)c(O)c(Br)c3)S2)cc1,81.3% (active)
16,Cc1ccc(-n2c(=S)[nH]c3sc4c(c3c2=O)CCc2ccccc2-4)cc1,10.4%
17,N=C1C=CC=C2C1=NC1(CCCCC1)N2O,72.2% (active)
18,COc1cc(CNc2ccc3[nH]c(=O)[nH]c3c2)cc(Br)c1OCC(=O)NC(C)(C)C,29.5%
19,CCOC(=O)c1sc(NC(=O)CSc2nnc(Cc3ccccc3)o2)c(C(=O)OCC)c1C,4.9%
20,COc1ccc(OC)c(NC(=O)CN2C(=O)C3(OCCCO3)c3ccccc32)c1,11%
21,CCOC(=O)N1CCN(S(=O)(=O)c2cccc3cccnc23)CC1,-9.6%
22,CC(=O)c1cc(NC(=O)c2ccc([N+](=O)[O-])cc2)c(=O)oc1C,-41%
23,Cc1ccsc1/C=C1\CCc2ccccc2C1=O,25.2%
24,Cc1ccc(NC(=O)CSc2nnc(-c3ccncc3)n2C)cc1S(=O)(=O)N1CCOCC1,-7.6%
25,CC(Nc1oc(-c2ccco2)nc1C#N)c1ccccc1 (configuration not stated),13.7%
26,c1ccc(Cc2nnc3sc(-c4cccs4)nn23)cc1,8.2%

row,Compound,inhibition
1,COc1ccc(CN(CC2CCC(C(=O)O)CC2)C(=S)Nc2ccccc2OC)cc1 (configuration not stated),-7.5%
2,COc1cc(N=C(N)N=C(N)N)cc(OC)c1,-0.7%
3,CCOC(=O)Cc1csc(-n2sc3ccccc3c2=O)n1,98.9% (active)
4,CCN(CC)c1ccc(/C=N/NC(=O)Cc2cccs2)cc1,15.6%
5,S=C(Nc1cccc(Cl)c1)Nc1cccc2cnccc12,57.2% (active)
6,CC(C)CN=Cc1c(O)c([N+](=O)[O-])cc2oc3c(c12)CCCC3,53.1% (active)
7,N#Cc1cc(N)ccc1Sc1ccccc1,4.7%
8,CCOC(=O)N1CCN(Cc2ccc(F)cc2F)CC1,-1.3%
9,CCOc1ccccc1OCc1nn2c(COc3ccccc3)nnc2s1,45.2%
10,CCOc1ccccc1NC(=O)C1CCN(S(=O)(=O)c2c(C)noc2C)CC1,5.5%
11,Cc1ccc(NC(=O)COC(=O)c2ccc3c(c2)C(=O)N(CCc2ccccc2)C3=O)c(C)c1,4.6%
12,Cc1nn(-c2nc3ccccc3n2Cc2ccccc2)c2c1C(=O)CC(C)(C)C2,24.7%
13,Cc1ccc(NC(=O)CSc2nnc(C)n2-c2ccccc2)cc1,-1.7%
14,CCN(CC)S(=O)(=O)c1ccc(NC(=O)c2cc(-c3cccs3)nc3ccccc23)cc1,-4.8%
15,O=C(Cc1coc(-c2ccc(F)cc2)n1)N1CCOCC1,1%
16,CCN(CC)c1ccc(C=Nc2ccccc2C)c(O)c1,27.1%
17,COc1ccc(S(=O)(=O)NCCSCc2ccco2)cc1,8.5%
18,O=C(CCc1ccccc1)Nc1cc(NC(=O)CCc2ccccc2)cc(C(=O)O)c1,63.6% (active)
19,Cc1nc([N+](=O)[O-])nn1C12CC3CC(CC(Cl)(C3)C1)C2,4.8%
20,O=C(CCN1CCC(c2ccccc2)C1)c1ccc2c(c1)OCCO2 (configuration not stated),47.6%
21,O=C(O)CS(=O)(=O)CC(=O)NCc1cccc(C(F)(F)F)c1,-2.8%
22,NC(=O)CSC1=Nc2ccccc2C2=NC(c3ccccc3)C(=O)N12 (configuration not stated),-8.5%
23,c1csc(-c2nn3c(C4COc5ccccc5O4)nnc3s2)c1 (configuration not stated),37.9%
24,COc1cc2c(=O)c(-c3ccc(O)cc3)coc2cc1OC1OC(CO)C(O)C(O)C1O (configuration not stated),3.2%
25,C[n+]1ccccc1C1CCCC/C1=N\Nc1ccc([N+](=O)[O-])cc1[N+](=O)[O-] (configuration not stated),-5.6%
26,CC(=O)N1C(=O)/C(=C2\SC(=S)N(c3c(C)n(C)n(-c4ccccc4)c3=O)C2=O)c2ccccc21,64.9% (active)

row,Compound,inhibition
1,O=C(COC(=O)c1cc(Cl)ccc1Cl)NCCN1C(=O)CSC1=O,0.7%
2,Cc1sc2c3ccsc3ccc2[n+]1C,-2.6%
3,CCOC(=O)C1=C(C)N(C)C(=O)NC1c1cc2c(cc1[N+](=O)[O-])OCO2 (configuration not stated),35.3%
4,COc1cc(/C=C(\NC(=O)c2ccccc2)C(=O)Nc2cccc(O)c2)c([N+](=O)[O-])cc1OC,9.6%
5,CCOC(=O)c1c(C2COc3ccccc3O2)csc1N (configuration not stated),19.8%
6,O=C(CN1CCCc2ccccc21)NCc1ccccc1Cl,-13.5%
7,COc1cc(C(=O)O/N=C2/C=C(C)C(=O)C=C2C)cc(OC)c1OC,29.1%
8,NC(=O)N/N=C/c1ccccc1OCC(=O)NCc1ccccc1,1.8%
9,CCCn1nnnc1NCc1ccc(F)cc1,-4.6%
10,O=S(=O)(Nc1cc(Sc2cccc3cccnc23)c(O)c2ccccc12)c1ccc(F)cc1,2.1%
11,CCC(C)c1ccccc1NC(=O)Cc1coc2cc3c(cc12)CCC3 (configuration not stated),19.4%
12,CCCCCC(=O)Nc1ccc2ccccc2c1,16.7%
13,Cc1cc2n(n1)SC(Nc1ccc(F)cc1)N2 (configuration not stated),64.5% (active)
14,O=C(O[C@@H]1OC2COC(=O)c3cc(O)c(O)c(O)c3-c3c(cc(O)c(O)c3O)C(=O)O[C@@H]([C@H]1O)[C@@H]2O)c1cc(O)c(O)c(O)c1,49.1%
15,O=C(O)c1csc(Cc2ccccc2)n1,-2.4%
16,Cc1cc(C)cc(Nc2cc(=O)n(C3CCCCC3)c(=O)[nH]2)c1,12.2%
17,CCOC(=O)c1c(NCc2ccccc2)n[nH]c1C,13.3%
18,CC(C)CCNC(=O)Cc1ccc(Nc2nc(=S)[nH]c3ccccc23)cc1,51.6% (active)
19,CCn1c(Cc2ccccc2)nnc1SCC(=O)Nc1cc(C)on1,-6.5%
20,CCOC(=O)C1=C(C)Nc2ccccc2N=C1NC(=O)/C=C/c1ccc(OC)cc1OC,19.3%
21,COc1ccc(C(=O)CCC(C)(C)[N+](=O)[O-])cc1,-6.3%
22,O=C(Nc1nnc(COc2ccccc2)s1)c1ccco1,3.1%
23,CCn1ncc(C2=NOC(C(=O)Nc3cccc(O)c3)C2)c1C (configuration not stated),-18.7%
24,CC(C)CC(=O)Nc1cccc(NC(=O)CC(C)C)n1,-6.8%

# From PubChem BioAssay AID1209 (Sanford-Burnham Center for Chemical Genomics, 2008)
